The assay relates to LXRb:RXRa (NR concentration 270 nM, RXRa partner concentration 90 nM). The experiment in a line: PBM binding z-score (relative to random genomic background probes); higher = stronger binding; sequences stand for … in GC…GCGATTGACAGCGTAGAATGAAGG
The method, then:
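Protein-binding microarray (Agilent 4x180K custom design, double-stranded 60-nt probes: 5' GC cap, 34-nt variable region, 24-nt constant primer region; full probe sequence given). Purified or IVT nuclear receptor:RXRα heterodimers (3:1 NR:RXRα, mostly 270:90 nM) or homodimers were incubated for 1 h in PBS with 2% milk and no ligand, then detected with Alexa488 antibodies. Fluorescence from o1-orientation probes (~5 replicates averaged) was converted to z-scores against 500 random hg19 background probes. Variable regions are seed direct-repeat (DR0–DR5) sites, all their single-nucleotide variants and half-site ablations.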
Turning to CAAACTAGGTCAAGAGGTCAAAGTTCGCTTCCCG, the PBM binding z-score is 6.05.
For AGTCAAAGTTTATCTAGGTAACGTAAGATATGCT the value was 0.175.
For CGTACAAGGTCAAAGGTCAGTGAAGAGATGACGG the value was 6.66; for CCAACTGGGCCAAAAAGGTCATTGATGCCGATAA, 4.36; for ATCGAAAGGTCCACGAGGTGAGTATACACCGTTT, -0.0349.
CCTACTGGGCCAAAGAGGTCATTGATGCCGATAA showed a PBM binding z-score of 3.65.
ACTTACGGGTCTACGAGGTTATAGCACGCGTATA had a PBM binding z-score of 0.819.
For the sequence TAGCCTAAGTCATGCGGGCCAGTATAGTGTCGGC, the PBM binding z-score was -0.501.
The sequence TCTTGTAGATCAATAGAAGTTAAGAAAGTGCGCT came in with a PBM binding z-score of 0.436.
The figure for TATAAAGGGTCAAAGGCCAGAGTACGAATGTCGA is 5.24; for TCTCGGAGGACACTAAAGGTCAGAGCTCGACATC it is 3.73; for CCTACTGGACCAAGGTCATTGATCAGTCAAAGCA it is 3.46.
In turn, ACTTACGGCTCAACGAGGTTATAGCACGCGTATA registered a PBM binding z-score of 0.741.
TAGCCTAGGTCGTTCAGGGGCCAGTATAGAAAGC gave a PBM binding z-score of 0.582.
For the sequence ATATGTAGGTTAGGGTCAGTCAGAAAGTAGGGAA, the PBM binding z-score worked out at 3.
The figure for AGCGAAAGGTCGAGGTGAGTATAGAGAAAGGGAA is 2.7.
For CCTACTGGGCCAAAGGTGATTGATTCCAATGCTC the value was 0.206.
In turn, GCTGCTAGTTCAACTGATGGTCAGCTAAAGCTCG came in with a PBM binding z-score of 0.0556.
The sequence TAGCCGAGGTCATTCAGGGGCCAGTATAGAAAGC returned a PBM binding z-score of 5.52.
As to CCTTACGGGTCCCTCCAGGTTATAGCATCGGAGT, the PBM binding z-score is -0.459.
Consider GGAACGAGGTCAAAGTTGATAGCATCTGTCGACG, for which the PBM binding z-score was found to be 5.45.
TTACCAAGGTGAAAGGTCGTTGCTGCACGCCTTG registered a PBM binding z-score of 2.89.
As for CGCACTAGGTCATCCAGGACAGTGAATACATTGA, the PBM binding z-score came out at 2.21.
Sequence CCTAGCAGGCCAATCTAGGTCACTCAAGGCTTGA came in with a PBM binding z-score of 1.24.
For ATATGTAGGTTACATCCGGGTCATCCAGGCTATG the value was 2.76; for AATACAAGGTCATCGTAGGCCAGAGTACGCACAG, 5.13.
Consider GTTACAGGGTCAAGGCCAGAGTACGCGTATTGAT, for which the PBM binding z-score was 3.64.
The figure for CGTCCAAGGTCAGCGGGTCAGTGAAAGCGACGTG is 3.11.
In turn, TTACCAAGGTCAAGGTCGTTGATCCCTCTGTAGA had a PBM binding z-score of 5.02.
The figure for TATCAAAGTTCAAAGGTAACGTAAGTATCCACAC is 4.98; for TCTGCTAGGTCAACGATGGTCAGTTAATCTGCTA it is 1.72; for TGTATGAGGTTAAAGATCAGGGAACGTGGCGTCG it is 2.16.
As for CCTACTGGGCCATTCAGAGGTCAATGATCATATG, the PBM binding z-score is 3.64.
The figure for ATCGAAAGGTCGACGAGGTGAGTAAACACCGTTT is 2.87; for AGAATGGGGTTACCAAAGATCAGGGAAACGCTTG it is 5.03; for GATACAGGGTCGGCTAGAGGCCAGAGTATGGAAA it is 0.129.
As for CAAACTAGTTCAAGAGGTCAAAGTCCGCTTCCCG, the PBM binding z-score was found to be 5.37.
For CATACAGGGTCGGCTAGGCCAGAGTAGGGACGGC the value was -0.242; for AATACAGGGTGACTAGGCCAGAGTAGGTACGAAT, 0.204; for CGTCCGAGGTCATAGGAGGTCAGTGAAGACAGAT, 6.8.

Source of the values: the supplement of paper PMC6555819.
